Test results published in PubChem BioAssay.
Calls of active or inactive are those of the source.

Key:
[1] = E. coli DRC41 culture turbidity changes, primary screen, E. coli filamentation inducer project, strain DRC41, OD650, 48 h (AID 1152);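 also: E. coli MC1000 strain DRC41 lacking acrAB efflux pump and sulA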; conditions: E. coli DRC41 (acrAB sulA), higher = more signal, called active from +8 up or from −8 down
[2] = small-molecule binders of probe aLefty1, primary screen, biochemical, small-molecule microarray, 635/667 nm fluorescence (AID 1153); conditions: higher = more signal;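 also: score merges spot fluorescence with signal-to-noise ratio from the scanned slide images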
[3] = PSAC antagonists in infected red cells, primary screen, cell-based, P. falciparum Indochina, OD700, 1 h (AID 1154); conditions: P. falciparum Indochina infected RBC osmotic lysis, higher = more signal, called active from +8 up or from −8 down
[4] = PSAC antagonists in infected red cells, primary screen, cell-based, P. falciparum Indochina, OD700, 2 h (AID 1155);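 also: lysis reports solute entry through the parasite surface anion channel PSAC; channel blockers reduce lysis of infected cells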; conditions: P. falciparum Indochina infected erythrocytes, osmotic lysis OD700; higher = more signal, called active from +8 up or from −8 down
[5] = osmotic lysis modulators in infected erythrocytes, primary screen, PSAC antagonist project, cell-based, P. falciparum Indochina, OD700, 3 h (AID 1156); conditions: higher = more signal, called active from +8 up or from −8 down
[6] = PSAC antagonists in infected red cells, primary screen, cell-based, P. falciparum Indochina, OD700, 18 h (AID 1157); conditions: P. falciparum Indochina infected erythrocytes, osmotic lysis OD700, 18 h; higher = more signal, called active from +8 up or from −8 down
[7] = modulators of S6 phosphorylation in cells, primary screen, cell-based, A549, cytoblot, luminescence, serum-stimulated (AID 1158); conditions: A549 phospho-S6 cytoblot, 5 h, higher = more signal;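 also: serum-stimulated A549 lung adenocarcinoma cells; signal is phosphorylated S6 detected by cytoblot immunostaining with HRP secondary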
[8] = molecular target: NADPH oxidase 2 (Homo sapiens) (UniProt P04839); test: NOX2-dependent H2O2 signal modulators, primary screen, NOX inhibitor project, cell-based, HEK293-NOX2, PMA-stimulated, Amplex Red fluorescence (AID 1159); conditions: 45 min, higher = more signal, called active from +8 up or from −8 down; also: test concentration not given here
[9] = molecular target: NADPH oxidase 4 (Homo sapiens) (UniProt Q9NPH5); test: NOX4-dependent H2O2 signal modulators, primary screen, NOX inhibitor project, cell-based, HEK293-NOX4, tetracycline-induced, Amplex Red fluorescence (AID 1160); conditions: 45 min, higher = more signal, called active from +8 up or from −8 down
[10] = molecular target: NADPH oxidase 5 (Homo sapiens) (UniProt Q96PH1); test: NOX5-dependent H2O2 signal modulators, primary screen, NOX inhibitor project, cell-based, HEK293-NOX5, Amplex Red fluorescence (AID 1161); conditions: HEK293-NOX5, ionomycin, 45 min, higher = more signal
[11] = A549 cell viability effects, profiling panel, calcein-AM fluorescence, 48 h, basal (AID 1162); conditions: higher = more signal; also: test concentration not given here
[12] = adipocyte viability effects, profiling panel, cell-based, 3T3-L1 adipocytes, calcein-AM fluorescence, 48 h, basal (AID 1163); conditions: 3T3-L1 adipocytes viability, higher = more signal; also: test concentration not given here
[13] = HepG2 cell viability effects, profiling panel, calcein-AM fluorescence, 48 h, basal (AID 1164); conditions: higher = more signal; also: test concentration not given here
[14] = MM1S cell viability effects, profiling panel, calcein-AM fluorescence, 48 h, basal (AID 1165); conditions: higher = more signal;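 also: viability of MM1S multiple myeloma cells under basal unstimulated conditions; test concentration not given here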
[15] = basal RPMI8226 viability, no added stimulus, profiling panel, cell-based, calcein-AM fluorescence, 48 h, PK04 Diversity Set (AID 1166); conditions: RPMI8226 myeloma viability, higher = more signal;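 also: cells grown under basal conditions without added stimulus; test concentration not given here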
[16] = basal HepG2 mitochondrial membrane potential changes, profiling panel, cell-based, JC-1 fluorescence, 24 h, 100 nL compound (AID 1167); conditions: higher = more signal; also: test concentration not given here
[17] = basal 3T3-L1 adipocyte mitochondrial potential changes, profiling panel, cell-based, JC-1 fluorescence, 3T3-L1 adipocytes, 24 h, 100 nL compound (AID 1168); conditions: JC-1 mitochondrial fluorescence, higher = more signal, called active from +8 up or from −8 down; also: test concentration not given here
[18] = basal RPMI8226 mitochondrial membrane potential changes, profiling panel, cell-based, JC-1 fluorescence, 24 h, 100 nL compound (AID 1169); conditions: RPMI8226 myeloma, JC-1 mitochondrial potential fluorescence, higher = more signal; also: test concentration not given here
[19] = basal MM1S mitochondrial membrane potential changes, profiling panel, cell-based, JC-1 fluorescence, 24 h, 100 nL compound (AID 1170); conditions: higher = more signal; also: test concentration not given here
[20] = A549 lung cancer cell viability effects, profiling panel, resazurin fluorescence, 24 h, PK04 Diversity Set (AID 1171); conditions: higher = more signal, called active from +8 up or from −8 down; also: test concentration not given here

Sequence of NADPH oxidase 2 (Homo sapiens) (P04839 whole entry, looked up): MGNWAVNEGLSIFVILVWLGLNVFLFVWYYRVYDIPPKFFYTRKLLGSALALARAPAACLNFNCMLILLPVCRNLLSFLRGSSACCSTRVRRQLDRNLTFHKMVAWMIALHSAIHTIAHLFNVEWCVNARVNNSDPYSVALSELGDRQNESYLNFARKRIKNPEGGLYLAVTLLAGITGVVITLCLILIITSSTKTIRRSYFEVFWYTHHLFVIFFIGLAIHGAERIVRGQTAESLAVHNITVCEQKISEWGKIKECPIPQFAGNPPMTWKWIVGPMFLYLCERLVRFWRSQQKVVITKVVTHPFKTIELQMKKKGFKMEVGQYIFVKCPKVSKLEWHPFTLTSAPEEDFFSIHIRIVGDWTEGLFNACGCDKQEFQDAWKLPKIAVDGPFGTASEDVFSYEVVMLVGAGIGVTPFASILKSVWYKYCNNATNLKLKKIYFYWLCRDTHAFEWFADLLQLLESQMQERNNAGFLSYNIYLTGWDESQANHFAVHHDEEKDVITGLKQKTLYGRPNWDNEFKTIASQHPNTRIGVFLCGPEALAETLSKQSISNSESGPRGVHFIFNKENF
Sequence of NADPH oxidase 5 (Homo sapiens) (Q96PH1 whole entry, looked up): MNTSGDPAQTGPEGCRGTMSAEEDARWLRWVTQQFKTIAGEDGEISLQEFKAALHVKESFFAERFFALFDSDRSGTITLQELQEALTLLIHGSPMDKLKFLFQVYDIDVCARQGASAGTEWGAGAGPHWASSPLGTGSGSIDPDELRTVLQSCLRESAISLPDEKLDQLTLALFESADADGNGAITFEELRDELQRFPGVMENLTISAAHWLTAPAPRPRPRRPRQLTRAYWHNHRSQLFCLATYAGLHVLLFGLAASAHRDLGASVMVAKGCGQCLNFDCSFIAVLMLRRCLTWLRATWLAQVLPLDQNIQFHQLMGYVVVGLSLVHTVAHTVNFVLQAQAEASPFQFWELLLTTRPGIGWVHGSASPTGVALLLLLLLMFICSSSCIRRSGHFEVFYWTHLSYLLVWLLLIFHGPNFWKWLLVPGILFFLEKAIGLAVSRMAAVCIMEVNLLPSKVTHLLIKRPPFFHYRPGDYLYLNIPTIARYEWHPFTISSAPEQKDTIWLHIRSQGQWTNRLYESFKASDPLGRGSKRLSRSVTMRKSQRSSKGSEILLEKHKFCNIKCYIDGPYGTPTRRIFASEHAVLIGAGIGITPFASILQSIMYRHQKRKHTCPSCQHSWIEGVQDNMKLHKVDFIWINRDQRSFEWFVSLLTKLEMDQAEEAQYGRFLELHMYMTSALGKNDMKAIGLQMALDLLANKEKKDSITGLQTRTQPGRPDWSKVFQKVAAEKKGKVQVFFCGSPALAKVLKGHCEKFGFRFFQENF
Sequence of NADPH oxidase 4 (Homo sapiens) (Q9NPH5 whole entry, looked up): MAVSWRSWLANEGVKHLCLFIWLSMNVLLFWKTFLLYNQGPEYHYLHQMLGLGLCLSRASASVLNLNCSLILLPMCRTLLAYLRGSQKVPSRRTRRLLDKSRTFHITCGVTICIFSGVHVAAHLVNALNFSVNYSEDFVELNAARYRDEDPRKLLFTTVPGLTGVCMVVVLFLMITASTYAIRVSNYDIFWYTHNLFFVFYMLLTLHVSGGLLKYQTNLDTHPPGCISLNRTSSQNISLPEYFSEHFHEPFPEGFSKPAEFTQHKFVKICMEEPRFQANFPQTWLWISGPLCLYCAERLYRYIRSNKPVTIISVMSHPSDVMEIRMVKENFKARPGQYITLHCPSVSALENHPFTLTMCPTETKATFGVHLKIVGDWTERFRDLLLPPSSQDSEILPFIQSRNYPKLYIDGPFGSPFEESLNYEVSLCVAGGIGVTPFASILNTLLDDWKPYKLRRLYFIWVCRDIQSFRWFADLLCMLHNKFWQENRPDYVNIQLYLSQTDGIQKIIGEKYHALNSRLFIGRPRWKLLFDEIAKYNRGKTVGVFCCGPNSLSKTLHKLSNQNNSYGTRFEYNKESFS

Compound	z-score [1]	composite z-score [2]	z-score [3]	z-score [4]	z-score [5]	z-score [6]	z-score [7]	z-score [8]	z-score [9]	z-score [10]	z-score [11]	z-score [12]	z-score [13]	z-score [14]	z-score [15]	z-score [16]	z-score [17]	z-score [18]	z-score [19]	z-score [20]
CCCCC=C[C@@H](NC(=O)OCc1ccccc1Cl)c1ccccc1	-2.07 (inactive)	2.4	0.278 (inactive)	0.894 (inactive)	0.806 (inactive)	0.887 (inactive)	-0.0327	0.027 (inactive)	-0.52 (inactive)	1.24	-1.28	-1.2	-0.661	-0.919	-0.871	0.359	-0.337 (inactive)	-0.623	-1.03	0.297 (inactive)
C=CC[C@]1(C(=O)N2CCOCC2)COC(c2ccc(OCCCO)cc2)=N1	0.323 (inactive)	0.43	5.33 (inactive)	0.2 (inactive)	0.638 (inactive)	0.301 (inactive)	0.0334	-2.25 (inactive)	-0.335 (inactive)	-0.859	-0.559	0.147	-0.814	-0.405	-1.21	-0.658	-0.142 (inactive)	0.846	-0.422	1.47 (inactive)
COc1cccc(C)c1NC(=O)O[C@H]1[C@H](OC(=O)Nc2ccccc2-c2ccccc2)[C@H](OC(=O)Nc2ccccc2-c2ccccc2)[C@@H](OC)O[C@@H]1CO	-0.0771 (inactive)	-0.017	1.57 (inactive)	0.557 (inactive)	-0.299 (inactive)	0.742 (inactive)	-0.319	0.224 (inactive)	-0.572 (inactive)	-0.507	-0.889	0.328	0.56	-0.632	-2.77	-0.214	1.33 (inactive)	0.198	0.143	-1.11 (inactive)
CCOC(=O)C[C@H]1[C@H](OC(=O)c2ccccc2-c2ccccc2)[C@@H](NC(=O)c2ccc3ccccc3n2)c2cc(OCCCO)ccc2N1C(=O)Cc1ccc(OC)cc1	-0.783 (inactive)	0.0986	5.91 (inactive)	1.11 (inactive)	-0.0433 (inactive)	0.549 (inactive)	-0.303	0.0348 (inactive)	1.25 (inactive)	0.76	0.278	0.054	0.266	0.0554	-0.826	0.972	-0.363 (inactive)	-0.209	-0.112	0.0225 (inactive)
COc1cc2c(cc1O)C=[N+](Cc1sc3ccccc3c1Cl)CC2	-0.569 (inactive)	0.065	5.58 (inactive)	2 (inactive)	-0.703 (inactive)	1.58 (inactive)	-0.336	-3.84 (inactive)	-2.35 (inactive)	-4.02	-0.47	0.425	-0.349	-0.278	-0.133	-1.06	-0.501 (inactive)	-0.143	-0.598	0.33 (inactive)
CCCC1(C(=O)OC)C=C2C(=C(C)C(=O)C2C)CN1 (stereo not given)	-1.8 (inactive)	0.193	-0.0775 (inactive)	-0.0273 (inactive)	-0.0148 (inactive)	0.274 (inactive)	-0.386	0.43 (inactive)	-1.28 (inactive)	-2.88	-1.48	-1.07	-0.806	-0.44	-1.03	-1.96	-1.16 (inactive)	-0.0212	-0.974	-0.727 (inactive)
CCOC(=O)C1=C[C@@H](C(C)(C)C)N(S(=O)(=O)c2ccc(C)cc2)[C@H]1c1cccc2ccccc12	-1.11 (inactive)	0.0927	0.564 (inactive)	0.849 (inactive)	0.31 (inactive)	0.193 (inactive)	-0.674	-0.527 (inactive)	0.13 (inactive)	0.139	-1.35	-0.15	-1.62	-0.205	-2.97	3.37	0.348 (inactive)	-0.919	-0.541	0.828 (inactive)
CC(C)c1ccc(NN2C(C(O)c3ccc(C#N)cc3)C=CC3C(=O)N(c4ccccc4)C(=O)C32)cc1 (stereo not given)	-1.6 (inactive)	0.418	15.4 (active)	2.64 (inactive)	0.567 (inactive)	1.27 (inactive)	-1.05	-1.46 (inactive)	-3.24 (inactive)	-2.38	-0.0204	-0.708	-0.21	-0.303	-0.0634	-1.22	-0.662 (inactive)	0.629	0.179	-1.28 (inactive)
COc1cc(C(O)C2C=CC3C(=O)N(C)C(=O)C3N2Nc2ccccc2)cc(OC)c1OC (stereo not given)	-0.283 (inactive)	0.923	1.28 (inactive)	1.01 (inactive)	0.508 (inactive)	1.07 (inactive)	-0.802	-1.41 (inactive)	-2.12 (inactive)	-2.14	0.212	0.555	-0.0987	0.0355	0.438	-0.349	-0.604 (inactive)	0.221	-0.471	0.144 (inactive)
CCCC=C(CCC)[C@@H](NP(=O)(c1ccccc1)c1ccccc1)c1ccc(-c2ccccc2)cc1	-1.61 (inactive)	0.408	3.5 (inactive)	0.766 (inactive)	-1.07 (inactive)	0.96 (inactive)	-0.422	-1.02 (inactive)	-1.94 (inactive)	2.3	-1.51	-0.933	-1.47	-1.67	-2.96	-4.76	0.74 (inactive)	-0.343	-2.36	0.647 (inactive)
COc1cc2c(cc1O)C(C1CC1)N(C)CC2 (stereo not given)	0.941 (inactive)	-0.0538	1.79 (inactive)	0.546 (inactive)	0.0776 (inactive)	0.573 (inactive)	-0.0452	-4.61 (inactive)	-2.57 (inactive)	-2.96	0.368	0.381	0.575	0.533	-0.393	0.283	0.883 (inactive)	0.0965	1.87	-0.348 (inactive)
NCCCCCCNC(=O)[C@@H]1C[C@@H]2C(=O)N[C@@H](CCCCN)C(=O)N2[C@@H]1c1ccc(O)cc1	0.264 (inactive)	0.614	1.11 (inactive)	-1.03 (inactive)	-2.05 (inactive)	-1.85 (inactive)	0.0189	-1.77 (inactive)	-1.06 (inactive)	-3.51	-0.551	0.207	-0.99	-1.25	-0.0734	-1.31	0.535 (inactive)	-0.0408	-0.276	-0.71 (inactive)
C=C[C@H]1C(C(=O)OCC)=CC[C@@H](c2ccccc2)N1S(=O)(=O)c1ccc(C)cc1	-1.11 (inactive)	0.457	7.17 (inactive)	1.56 (inactive)	0.43 (inactive)	0.509 (inactive)	-0.518	0.09 (inactive)	-0.613 (inactive)	0.14	-0.438	-1.05	-0.708	-0.465	-1.46	5.08	-0.517 (inactive)	-0.309	-1.21	0.69 (inactive)
CCCNC(=O)[C@@]1(Sc2ccc(C)cc2)CC(=O)N(C2Cc3ccccc3C2)[C@@H]1c1ccc(CO)cc1I	0.815 (inactive)	0.844	9.9 (active)	2.14 (inactive)	-0.377 (inactive)	0.695 (inactive)	-0.303	0.716 (inactive)	-0.892 (inactive)	0.67	0.877	0.331	0.544	-1.54	-1.85	-0.574	-0.0979 (inactive)	-0.778	-0.987	0.309 (inactive)
COc1ccc([C@H]2OC[C@@H]3C[C@H](Cc4ccccc4)C(=O)N32)cc1	-0.446 (inactive)	0.015	1.96 (inactive)	0.92 (inactive)	-0.356 (inactive)	0.284 (inactive)	-0.133	0.829 (inactive)	0.284 (inactive)	0.695	-0.799	-0.835	-0.459	0.191	-0.598	-0.703	0.0558 (inactive)	0.00274	-0.393	-0.116 (inactive)
COC(=O)[C@@]1(Cc2ccc(OC)cc2)[C@H]2c3cc(C(=O)N4CCCC4)n(CCc4c[nH]c5ccc(OC)cc45)c3C[C@H]2CN1C(=O)c1ccccc1	-1.61 (inactive)	0.894	4.25 (inactive)	0.71 (inactive)	1.42 (inactive)	1.57 (inactive)	0.0592	0.547 (inactive)	1.14 (inactive)	1.38	-1.19	-0.791	-0.636	-1.52	-3.62	-0.205	-1.04 (inactive)	-0.819	-1.86	-2.3 (inactive)
NC(=O)[C@@]1(Cc2ccccc2)COC(c2ccc(OCCCO)cc2)=N1	0.917 (inactive)	0.533	17.5 (active)	2.55 (inactive)	0.121 (inactive)	-0.0697 (inactive)	-0.468	-0.519 (inactive)	-1.4 (inactive)	-2.14	-0.291	-0.0025	0.532	0.064	-0.453	-0.798	-0.392 (inactive)	-0.759	-0.172	0.138 (inactive)
O=C1N(Cc2ccccc2)c2ccccc2C[C@]12N=C(c1ccc(OCCCO)cc1)O[C@@H]2c1ccccc1	-0.522 (inactive)	-0.0968	24.8 (active)	15.7 (active)	1.41 (inactive)	2.71 (inactive)	-0.027	-0.73 (inactive)	0.472 (inactive)	0.0935	-1.25	-0.372	-3.54	-2.32	-3.88	-1.05	0.162 (inactive)	-1.22	-2.58	-2.07 (inactive)
CCN(CC)c1ccc(N2CC=CC34O[C@@H]5/C=C\CCCOC(=O)C5[C@H]3C(=O)N(C(C)CO)[C@@H]4C2=O)cc1 (stereo not given in full)	1.56 (inactive)	-0.0814	0.733 (inactive)	-0.264 (inactive)	1.33 (inactive)	-0.306 (inactive)	0.0073	0.275 (inactive)	-0.0723 (inactive)	0.83	0.838	-0.536	1.43	1.67	0.403	0.8	0.744 (inactive)	-0.441	0.135	0.0032 (inactive)
